SARS 3CLpro inh: SARS-CoV 3CLpro protease inhibitors, primary screen, biochemical, quenched FRET; inhibition, % at 6 µM; hit rate 0.14% among 290,000; recombinant SARS-CoV 3CLpro, quenched FRET peptide cleavage; AID 1706, 2009; Replicase polyprotein 1ab (Severe acute respiratory syndrome coronavirus), P0C6X7; in the data active = inhibition above about 12%
BoNT F protease: BoNT/F light chain protease inhibitors, primary screen, biochemical, flow cytometry, MLPCN library; Botulinum neurotoxin type F light chain protease (Clostridium botulinum); Multiplex microsphere protease cleavage assay; inhibition, % at 10 µM; hit rate 0.22% among 360,000; AID 588497, 2011; in the data active = inhibition above about 35%, passing the limit was not always enough; inconclusive = no clear call, values can overlap the other calls
BoNT A protease: BoNT/A light chain protease inhibitors, primary screen, biochemical, flow cytometry, MLPCN library | hit rate 0.17% among 360,000 | inhibition, % at 10 µM | multiplex microsphere protease substrate cleavage | Botulinum neurotoxin type A light chain protease (Clostridium botulinum A str. ATCC 3502)
Anthrax LF inh2: Bacillus anthracis LF protease inhibitors, primary screen, biochemical, multiplex microsphere, MLPCN library; multiplex microsphere protease cleavage assay; inhibition, % at 10 µM; hit rate 0.12% among 360,000; AID 588501, 2011
Bead autofluor: flagged as autofluorescent in microsphere protease counterscreen | compound autofluorescence counterscreen, microsphere flow cytometry; stronger effect = higher value | fluorescence intensity (no concentration beside the values) | hit rate 3.1% among 360,000; in the data active = fluorescence intensity above about 16000; inconclusive = no clear call, values can overlap the other calls
Large screens that a line does not name were inactive. Compounds with a hit are over-represented: about 3.5% of the library has one in this group of screens. Cut-off read from the data, not from the text of the source, unless noted: active = inhibition above about 30%; inconclusive = no clear call, values can overlap the other calls; inactive = below that.

O=C(NCCCCNC(=O)c1ccc(Cl)s1)c1ccc(Cl)s1	none
Nc1nc(CN2CCN(c3ccccn3)CC2)nc(Nc2ccc(F)cc2)n1	Bead autofluor 16591
O=C(NC(CO)(CO)CO)c1coc(=O)c(Br)c1	Bead autofluor 17123
COC(OC)C1(C)C(C#N)=C(N)Oc2c1c(=O)oc1ccccc21 (centres undefined)	none
CC(C)CCNC(=O)c1c(CSc2ccc(Cl)cc2)noc1C(=O)NCc1ccccc1	none (no result: SARS 3CLpro inh)
COc1ccc(C(=O)N(CCCO)C(C)C(=O)NC2CCCCC2)cc1OC (centres undefined)	BoNT A protease inconclusive, Bead autofluor 21753
CCCCOC(=O)c1ccc(NC(=O)c2ccoc2C)cc1	Bead autofluor 20473
C=CCn1c(=O)c2c3c(sc2n2c(Nc4ccc(C(=O)OCC)cc4)nnc12)CCCC3	Bead autofluor 17959
O=C1N/C(=C/c2ccc(N3CCOCC3)cc2)C(=O)N1Cc1ccc(F)cc1	Bead autofluor 18011
CCCN1CCN(CCCNC(=O)CCN2C(=O)COc3ccccc32)CC1	none
CCCCNC(=S)N/N=C1\C(=O)c2cccc3cccc1c23	Bead autofluor 20454
CCCOc1cccc(-c2cc(C(=O)NNC(=S)NCC)c3ccccc3n2)c1	Bead autofluor 24056
COC(=O)C1=C(C)NC2=C(C(=O)CCC2)C1c1cccc(C)n1 (centres undefined)	none
COc1cc(OC)cc(C(=O)NNC(=O)C2CCC2)c1	none (no result: SARS 3CLpro inh)
Cc1nc2ncnn2c(C)c1CCC(=O)NCCC1=CCCCC1	Bead autofluor 20756
COc1ccc(CCNC(=O)C2CCN(S(=O)(=O)N3CCCCCC3)CC2)cc1OC	Bead autofluor 22454
O=C(NCc1ccncc1)c1cn(-c2ccccc2)nc1-c1cccnc1	none
CC(C)CCOC(=O)C1C(c2ccccc2)C(C(=O)O)C1c1ccccc1 (centres undefined)	Bead autofluor 25168
CCOC(=O)C(NC(=O)CC)(Nc1nc2c(s1)CCCC2)C(F)(F)F (centres undefined)	none
CC(=O)N1CCN(c2ccc(NC(=O)c3ccc(C)cc3)cc2)CC1	none
CCOc1ccc(/C=N/NC(=O)c2nnn(-c3nonc3N)c2CN2CCC(C)CC2)cc1	none
Cc1ccc2oc3c(c(=O)c2c1)C(c1cccc(Br)c1)N(Cc1ccco1)C3=O (centres undefined)	Bead autofluor 18391
O=C(O)c1ccc(CN2C(=O)c3ccc(C(=O)O)cc3C2=O)cc1	none
Cn1c(=O)n(C)c2cc(/C=C3/NC(=O)N(Cc4ccccc4)C3=O)ccc21	Bead autofluor 20142
Cc1ncoc1C(=O)N1CCc2c([nH]c3ccccc23)C1C1CCCCC1 (centres undefined)	none
CCC(CC)c1nnc(NC(=O)Oc2ccccc2)s1	BoNT F protease 42
COCCN(CCOC)C(=O)c1c[nH]c2ccc(S(=O)(=O)N(C)c3ccc(F)cc3)cc2c1=O	Bead autofluor 18595
CC1(C)CC(=O)C(C=NCCCn2ccnc2)=C(O)C1	Bead autofluor 21981
CC1(C)C(=O)OC(c2cccs2)C(C)(C)C1=O (centres undefined)	Bead autofluor 19729
COC(=O)c1ccccc1-n1c(CCC(=O)O)ccc1-c1ccc(F)cc1	none
COc1ccccc1C(=O)N/N=C(\C)c1ccc(NC(=O)Cc2ccccc2)cc1	none
CCCS(=O)(=O)c1snnc1C	none
O=C(CCn1c(=O)[nH]c2ccsc2c1=O)N1CCN(c2cccc(Cl)c2)CC1	Bead autofluor inconclusive
O=C(NCCc1ccccc1)C1CCCN(C(=O)NC2CCCCC2)C1 (centres undefined)	BoNT A protease inconclusive, Bead autofluor 22227
COc1ccc(CC(=O)Nc2nc(-c3ccncc3)cs2)cc1	none
Cn1nnnc1SCC(=O)Nc1ccccn1	BoNT A protease inconclusive, Bead autofluor 22271
Cc1ccc(NC(=O)N2CCC(=O)N2)cc1	Bead autofluor 23674
Cc1cc(NCc2ccccc2)nc(-c2ccccc2O)n1	BoNT A protease inconclusive, Bead autofluor 20264
CCOc1ccc(N=C2NC(=O)C(CC(=O)Nc3ccccc3)S2)cc1 (centres undefined)	none
O=C(NCC1CCCO1)c1cccc(NC(=O)c2ccc(Br)cc2)c1 (centres undefined)	none
Cc1cc2cc(CNC(=S)NC3CCCCC3)ccc2[nH]1	none
Cn1nnnc1SCC(=O)NCc1cccc(C(=O)O)c1	BoNT A protease inconclusive, Bead autofluor 20029
c1csc(-c2nnc(Cc3cccc4ccccc34)o2)c1	BoNT A protease inconclusive, Bead autofluor 23714
COc1cccc(C2NC(=O)NC(C)=C2C(=O)Nc2ccccc2C)c1 (centres undefined)	none (no result: BoNT F protease, BoNT A protease, Anthrax LF inh2, Bead autofluor)
COc1cccc(NC(=O)COc2cccc(-n3cnnn3)c2)c1	none
O=C(Nc1cc(C(F)(F)F)ccc1-n1cncn1)c1ccc(Br)cc1	Bead autofluor 24053
CCOC(=O)CNc1nc(C(C)(C)C)nc2c1nnn2Cc1ccccc1Cl	Bead autofluor 23473
Cc1cc(NC(=O)c2cnn3cccnc23)no1	none
CCN1CCCC1CNCc1cc(OC)c(OC)c(OC)c1 (centres undefined)	Bead autofluor 24874
CCOCCn1c(CN2CCCC(C)C2)nc2c1c(=O)n(C)c(=O)n2C (centres undefined)	none (no result: SARS 3CLpro inh)
CCOC(=O)c1cccc(NC(=O)CSc2nnnn2C)c1	none
O=C1N=C(N2CCCCC2)S/C1=C\c1ccncc1	none
O=C(O)c1ccc(C(=O)O)c(C(=O)c2ccccc2)c1	Bead autofluor 17146
CCOc1ccc(N(C(=O)c2ccccc2Cl)C2=NC(C)(C)CS2)cc1	none
Cc1cc2ccccc2n1CCNC(=O)c1cccs1	BoNT A protease 79
CCCC1CCc2c(sc(NC(=O)c3cccs3)c2C(N)=O)C1 (centres undefined)	none
COc1ccc(OC)c(C2=NOC(C(=O)Nc3cccc(C(C)=O)c3)C2)c1 (centres undefined)	Bead autofluor 23110
CCCOP(=O)(c1ccc(N(C)C)cc1)C(O)c1cccnc1 (centres undefined)	Bead autofluor 19815
Cc1ccc(NC2=CC(=O)CC(C)(C)C2)c(N)c1	none
CCCn1cnc2cc(NCc3cccc(OC)c3O)ccc21	Bead autofluor 19022
Cc1nnc(NC(=O)c2oc3ccccc3c2C)s1	none
O=C1c2ccccc2C(=O)N1CCC(=O)N1CCCc2ccccc21	none
Nc1ccc(N2CCN(C(=O)c3ccco3)CC2)cc1	Bead autofluor 20148
CCN1/C(=C/C=C/c2oc3ccc(-c4ccccc4)cc3[n+]2CC)Oc2ccc(-c3ccccc3)cc21	BoNT A protease 43, Bead autofluor 70271
CCc1nc(-c2ccccc2)cc(=O)[nH]1	none
